The text below walks through data of PubChem BioAssay (NCATS).

Assay [1] is described as follows: Primary qHTS for inhibitors of nuclear receptor binding SET domain protein 2 (NSD2) in an isogenic RCH-ACV NSD2 p.E1099K mutant (9B) (AID 1645876). A general note: qHTS replaces the single test concentration by a dilution series.
Assay [2] is described as follows: Primary qHTS for inhibitors of nuclear receptor binding SET domain protein 2 (NSD2) in an RCH-ACV wild type WT cells (2C) (AID 1645877).

Molecules are shown by their SMILES. Several values for one entry are separate records, joined by “and”; a condition that tells them apart may be missing. Identical values can stand only once. Records with an inconclusive call do not appear. Activity calls are given as the source filed them. The call rests on the fitted dose curve; in most records, active means well fitted curve in the direction sought with a large enough effect; inconclusive means small, poorly fitted or top-dose-only effect, or another doubt; inactive means no such curve, though single readings can be large; an effect the other way counts as inactive or inconclusive.
Further: nearly all actives have a fitted effect of over 70% in size.
Potency means the concentration at half of the fitted maximal effect.

In the case of `Cc1[nH]c2ccc(F)cc2c1-c1nc2c3cccnc3c3ncccc3c2[nH]1`, the values for the Potency in assay [1] and in assay [2] were 1.21 µM (active) and 1.08 µM (active), respectively.

With `CC(=O)O[C@@H]1[C@@H](OC(C)=O)[C@H](C)O[C@@H](O[C@H]2[C@@H]3C=CO[C@@H](O[C@@H]4O[C@H](CO)[C@@H](O)[C@H](O)[C@H]4O)[C@@H]3[C@@]3(CO)O[C@@H]23)[C@@H]1OC(=O)/C=C/c1ccccc1`, the Potency in assay [1] was 6.82 µM (active); in assay [2] it was 4.83 µM (active).

On to `COc1cc(-n2cnc3cc(-c4ccc(Cl)cc4)sc3c2=O)ccc1OCCN1CCCC1`, for which the figures for the Potency in assay [1] and in assay [2] were 7.28 µM (active) and 5.78 µM (active), respectively.

With `COc1ccncc1C(=O)NC(=O)Nc1ccc(-c2ccccc2)c(C(F)(F)F)c1`, the Potency result in assay [1] and in assay [2] was “inactive” in each case.

For `CC(C)C[C@@H]1NC(=O)[C@@H]2C[C@@]34C[C@@H]5[C@@]6(C)CCCC(C)(C)C6CC[C@@]5(C)N(c5ccccc53)[C@H]4N2C1=O` (some centres not stated), the Potency is 3.55 µM (active) in assay [1] and 3.99 µM (active) in assay [2].

For the molecule `O=C(/C=C/c1ccccc1O)O[C@@H]1O[C@H](CO)[C@@H](O)[C@H](O)[C@H]1O`, the Potency entry in assay [1] and in assay [2] was “inactive” in each case.

For the molecule `O=C(NO)c1cnc(N2CCN(S(=O)(=O)c3ccc4ccccc4c3)CC2)nc1`, the Potency in assay [1] and in assay [2] was 0.252 µM (active) each time.

Regarding `CC(=O)O[C@@H]1C[C@@]23C[C@@]24CC[C@H](O[C@@H]2OC[C@H](O)[C@H](O)[C@H]2O)C(C)(C)[C@@H]4CC[C@H]3[C@]2(C)[C@@H](O)C34O[C@H](C[C@@H](C)[C@@H]3[C@@]12C)[C@@H](C(C)(C)O)O4`, the Potency result in assay [1] and in assay [2] was “inactive” throughout.

Consider `NC(=O)CCCSc1nc(N)nc(-c2c(Cl)cc3c4c(cccc24)COC3)n1`, for which the Potency was 0.183 µM (active) in assay [1] and 0.23 µM (active) in assay [2].

Regarding `Cc1[nH]c2ccccc2c1CCNC(=O)c1cccs1`, the Potency entry in assay [1] and in assay [2] was “inactive” throughout.

Take `C=C1[C@H]2CC[C@H](C(=O)O)[C@@]23CC[C@H](C3)C1(C)C`: the Potency result in assay [1] and in assay [2] was “inactive” in each case.

As to `CCC(=O)N1CCOc2c(cc(-c3ccc(OC)c(OC)c3)cc2OC[C@H]2CCCN(C)C2)C1`, the Potency in assay [1] was 8.17 µM (active); in assay [2], 7.28 µM (active).

Consider `CN1CCc2cc3c(cc2C(=O)Cc2cc4c(cc2C1)OCO4)OCO3`, for which the Potency result in assay [1] and in assay [2] was “inactive” throughout.

For the molecule `C=CC(C)(O)CC/C=C(\C)C(=O)OC1C(O)C(CO)OC(OC(=O)C23CCC(C)(C)CC2C2=CCC4C5(C)CCC(OC6OC(COC7OCC(OC(C)=O)C(O)C7OC7OC(COC(C)=O)C(O)C(O)C7OC(C)=O)C(O)C(O)C6OC6OCC(O)C(O)C6O)C(C)(C)C5CCC4(C)C2(C)C(O)C3O)C1OC1OCC(OC2OCC(O)C(OC3OCC(O)C(O)C3O)C2O)C(O)C1O` (configuration not stated), the Potency is 0.792 µM (active) in assay [1] and 1.25 µM (active) in assay [2].

Consider `CC(C)n1cnc2c(-c3cnc(N)nc3)nc(N3CCOCC3)nc21`, for which the Potency in assay [1] was 0.159 µM (active); in assay [2], 0.224 µM (active).

As to `CC(=O)OC1[C@H]2[C@@H](C[C@@H](C)[C@@H]3C=CC(=O)[C@@]13C)OC(=O)[C@@H]2C` (some centres not stated), the Potency is 10.3 µM (active) in assay [1] and 7.28 µM (active) in assay [2].

Regarding `COc1cc(N2CCC(N3CCN(C)CC3)CC2)ccc1Nc1ncc(Cl)c(Nc2ccccc2P(C)(C)=O)n1`, the Potency was 3.65 µM (active) and 1.05 µM (active) in assay [1]; 4.09 µM (active) and 1.48 µM (active) in assay [2].

For `c1cc(NC2CCNCC2)nc(-c2cnc3ccccn23)c1`, the Potency in assay [1] is 1.15 µM (active); in assay [2], 1.45 µM (active).

Take `COC1CC/C=C(\C)C(=O)Nc2cc(O)cc(c2)CC(C)CC(OC)C(O)C(C)/C=C(\C)C1OC(N)=O` (configuration not stated): the Potency is 2.52 µM (active) in assay [1] and 2.82 µM (active) in assay [2].

As for `C=C1C(=O)O[C@@H]2/C=C(/C)[C@@H](OC(C)=O)C/C=C(\C)C[C@@H](OC(=O)/C(=C/CO)CO)[C@@H]12`, the figures for the Potency in assay [1] and in assay [2] were 7.09 µM (active) and 3.17 µM (active), respectively.

Regarding `COc1cc(N2CCC(O)CC2)ccc1Nc1nc(Nc2ccccc2S(=O)(=O)C(C)C)c2[nH]cnc2n1`, the Potency in assay [1] was 5.78 µM (active); in assay [2], 4.09 µM (active).

Take `Cc1cc(C(=O)Nc2cc(Nc3ccc4c(/C=C/c5ccccn5)n[nH]c4c3)ccc2F)n(C)n1`: the Potency in assay [1] was 7.28 µM (active) and 7.42 µM (active); in assay [2] it was 9.16 µM (active) and 7.42 µM (active).

On to `C=C(C(=O)O[C@H]1C/C(C)=C/CC/C(CO)=C/[C@H]2OC(=O)C(=C)[C@H]12)C(O)CO` (some centres not stated), for which the Potency in assay [1] was 7.13 µM (active); in assay [2] it was 2.84 µM (active).

As to `C=C(C)C1CC(O)C(C)C12CC(O)C1(C)OC1C2O` (configuration not stated), the figures for the Potency in assay [1] and in assay [2] were 4.59 µM (active) and 3.25 µM (active), respectively.

For `C=C1CC[C@H]2C(=C)CC[C@H]3C(=C)C(=O)O[C@@H]3[C@@H]12`, the Potency in assay [1] is 16.3 µM (active); in assay [2], 10.3 µM (active).

With `COc1ccc(C(=O)O[C@H]2C=COC=C3C=C4C(=O)N(C)C(=S)C(=O)N4[C@@H]32)cc1Oc1cc(C=O)ccc1O`, the values for the Potency in assay [1] and in assay [2] were 6.32 µM (active) and 2.82 µM (active), respectively.

Regarding `Cn1ncc2cc(-c3cnc(N)c(Cl)c3N3CCC4(CCNC4=O)CC3)ccc21`, the Potency in assay [1] is 2.05 µM (active) and 3.72 µM (active); in assay [2], 0.0934 µM (active).

As for `Cc1cc2c(cc1N1C(=O)c3cccc4c(CCCO)ccc(c34)C1=O)n(C)c(=O)n2C`, the Potency in assay [1] was 0.858 µM (active); in assay [2], 0.608 µM (active).

Consider `CC(=O)OC1CC(C)C2(CCC3(CC(=O)OC3O)O2)C2(C)CCCC(C)(C)C12` (configuration not stated), for which the Potency entry in assay [1] and in assay [2] was “inactive” in each case.

For `CC(=O)O[C@]1(C(C)=O)CC[C@H]2[C@@H]3CCC4=CC(=O)CCC4=C3[C@@H](c3ccc(N(C)C)cc3)C[C@@]21C`, the Potency in assay [1] and in assay [2] was 23 µM (active) in each case.

For the molecule `C=C1C(=O)O[C@@H]2C[C@H](C)[C@@H]3CC(=O)C(C)=C3C[C@H]12`, the Potency in assay [1] is 4.59 µM (active); in assay [2], 2.58 µM (active).

For the molecule `COC(=O)CC1OC(C)C2=C(O)c3c(O)cccc3C(=O)C23OC13` (configuration not stated), the values for the Potency in assay [1] and in assay [2] were 2.84 µM (active) and 2.01 µM (active), respectively.

As to `COc1cc(O)cc(OC2OC(CO)C(O)C(O)C2O)c1` (configuration not stated), the Potency entry in assay [1] and in assay [2] was “inactive” throughout.

As to `COc1cc2c(cc1OC)CN(C(=O)/C=C/c1c(-c3ccccc3)n(C)c3ncccc13)CC2`, the Potency in assay [1] was 8.17 µM (active); in assay [2] it was 11.5 µM (active).

As to `C=C1[C@@H](OC(C)=O)CC[C@@]2(C)[C@@H](OC(C)=O)[C@H](OC(C)=O)C3=C(C)C[C@H](OC(=O)C(C)CC)[C@@H]([C@@H](OC(C)=O)[C@H]12)C3(C)C` (some centres not stated), the Potency in assay [1] and in assay [2] was 1.21 µM (active) in each case.

Turning to `CC[C@@H](C)[C@@H]1OC2(C=C[C@H]1C)C[C@@H]1C[C@H](C/C=C(\C)[C@H](O[C@H]3C[C@H](OC)[C@H](O[C@H]4C[C@H](OC)[C@H](NC(C)=O)[C@H](C)O4)[C@H](C)O3)[C@H](C)/C=C/C=C3\CO[C@H]4[C@H](O)C(C)=C[C@@H](C(=O)O1)[C@@]34O)O2` (some centres not stated), the Potency in assay [1] was 8.01 µM (active); in assay [2], 5.05 µM (active).
